Screening results from PubChem.
ELG1 genotoxic – inducers of genotoxicity in HEK293T ELG1-luciferase cells | hit rate 1.3% among 330,000 | Potency, µM (highest dose often 46 µM), hits mostly activators | HEK293T ELG1-luciferase reporter, luminescence, 16 h | AID 504466; note: nearly all actives have a fitted effect of over 60% in size
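Genotoxic stress is detected as increased luminescence from luciferase-tagged ELG1 in HEK293T cells, measured with ONE-Glo after a 16 hr treatment at 37 °C.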
KinaseGlo FLuc – Kinase-Glo luciferase inhibition (counter-screen) | Kinase-Glo luciferase, ATP luminescence, 8 min | Q27757 | hit rate 0.28% among 200,000 | Potency, µM (top dose mostly 38.3 µM), most hits filed as inhibitors; note: nearly all actives have a fitted effect of over 60% in size
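Compound is pinned into ATP-containing buffer (10 uM ATP, imidazole pH 7.2, 7 mM MgCl2). Kinase-Glo luciferase reagent is then added. Light output is recorded following an 8-min room-temperature incubation.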
FLuc modulator – inhibits or activates purified firefly luciferase, miR-21 counter-screen | purified FLuc, Km substrates, luminescence inhibition | AID 588342 | Potency, µM (doses to about 57.5 µM), usual class: inhibitors | P08659 | hit rate 6.9% among 360,000; note: nearly all actives have a fitted effect of over 55% in size
Target sequence (P08659 whole entry, looked up): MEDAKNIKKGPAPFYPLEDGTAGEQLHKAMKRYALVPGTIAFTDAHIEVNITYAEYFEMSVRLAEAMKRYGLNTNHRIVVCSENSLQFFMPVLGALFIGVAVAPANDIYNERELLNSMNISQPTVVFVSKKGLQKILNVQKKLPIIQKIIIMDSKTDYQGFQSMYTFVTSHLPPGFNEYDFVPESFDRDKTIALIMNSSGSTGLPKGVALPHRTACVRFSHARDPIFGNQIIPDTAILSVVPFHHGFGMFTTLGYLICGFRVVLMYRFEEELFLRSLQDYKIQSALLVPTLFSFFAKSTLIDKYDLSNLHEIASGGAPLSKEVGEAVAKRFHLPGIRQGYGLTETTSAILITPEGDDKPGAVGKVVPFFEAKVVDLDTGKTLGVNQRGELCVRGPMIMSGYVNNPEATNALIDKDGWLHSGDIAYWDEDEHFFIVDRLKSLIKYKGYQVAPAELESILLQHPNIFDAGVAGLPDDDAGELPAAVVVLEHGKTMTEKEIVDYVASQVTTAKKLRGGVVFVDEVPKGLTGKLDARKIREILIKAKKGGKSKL
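Biochemical qHTS of compounds, final roughly 60 µM downward over six points, against 10 nM purified firefly luciferase using Km concentrations of substrates (10 uM D-luciferin, 10 uM ATP) in Tris acetate pH 7.5 buffer; luminescence output.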
SMN2 splice enh – SMN2 splice variant enhancement; HEK293 SMN2-luciferase splicing reporter, luminescence, 30-36 h; Potency, µM (highest dose often 46.1 µM), actives largely listed as activators; hit rate 2.8% among 210,000; note: nearly all actives have a fitted effect of over 55% in size
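qHTS luciferase splicing reporter: luminescence rises when SMN2 exon 7 is included in transfected HEK293 cells. Compound exposure lasted 30-36 h at 37C, with 4.5 mM final sodium butyrate as control, followed by a ONE-Glo read.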
Rab9 prom act – activators of Rab9 promoter; Potency, µM (highest dose often 9.22 µM), actives largely listed as activators; hit rate 2.8% among 320,000; Huh7 Rab9 promoter-luciferase reporter, luminescence, 24 h; AID 485297; note: nearly all actives have a fitted effect of over 60% in size
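Promoter activation is measured as luciferase luminescence in Huh7 cells stably transfected with a Rab9 promoter–luciferase construct, following 24 h compound exposure at 37 °C and 10 min reagent incubation at ambient temperature.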
NPC1 promoter act – activates the NPC1 promoter; Huh7 NPC1 promoter luciferase reporter, 24 h; Potency, µM (top dose mostly 9.22 µM), actives largely listed as activators; hit rate 2.4% among 320,000; AID 485313; note: nearly all actives have a fitted effect of over 60% in size
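Stably transfected Huh7 (NPC1 promoter→luciferase), 1500 cells/well in Opti-MEM + 10% FBS, 2 h settle, then compound 24 h at 37 °C. Luminescence after 10 min with Amplite reagent.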
Hits are given with their value; n = inactive; u = inconclusive; x = no result given; ! = a repeat was not active; [ ] = another dose, or the depositor's remark. A selection: hits, their analogues and other compounds. The true share with any hit is near 7.5%. Calls come from the whole dose curve; as a rule, active = well fitted curve in the direction sought with a large enough effect; inconclusive = small, poorly fitted or top-dose-only effect, or another doubt; inactive = no such curve, though single readings can be large; an effect the other way counts as inactive or inconclusive.

SMILES	ELG1 genotoxic	KinaseGlo FLuc	FLuc modulator	SMN2 splice enh	Rab9 prom act	NPC1 promoter act
CC(C)c1ccc(NC(=S)N2CCCC2)cc1	u	x	23.9µM	x	2.24µM	2.51µM
Cc1ccc(O)c(NC(=O)c2noc3c2CCCCC3)c1	u	n	4.8µM	4µM!	u	2.8µM
CCOC(=O)c1ccc2nc(C)c3c(c2c1)OC(C)C3 (stereo not given)	n	n	n	n	n	n
Cc1ccc(-c2cc(C(=O)N3CCOCC3)c3cc(C)ccc3n2)cc1	n	x	6.7µM	x	n	n
COc1ccc(/C=C2\SC(=O)N(CCC(=O)N3CCCCC3CCO)C2=O)cc1 (stereo not given)	n	x	9.5µM	x	n	n
Cc1ccoc1C(=O)Nc1ccc(CC(=O)O)cc1	u	n	1.7µM	u	n	n
CNC(=O)[C@H](C)[C@H]1C[C@]1(C)[C@H](NC(=O)OCc1ccccc1)c1ccccc1	x	n	x	n	x	x
COc1ccc(N=NC2C(=O)N(c3ccccc3)N=C2C)cc1 (stereo not given)	n	x	19µM	x	n	n
O=C(O)COc1cccc(/C=C2/SC(=S)N(Cc3ccccc3)C2=O)c1	n	x	u	x	n	n
COc1ccc(-c2nc3nc(C)cc(C)n3n2)cc1	u	n	11µM	13µM	u	u
COc1cc(/C=N/NC(=O)c2cc(C)oc2C)ccc1O	n	x	u	x	n	n
C/C(=N\Nc1ccccc1C)c1cccnc1	n	x	16.9µM	x	n	n
CC(=O)Nc1ccc(C(=O)N/N=C/c2cccnc2)cc1	n	n	n	n[1.84 µM]	n	n
CCOC(=O)c1csc(NC(=O)c2ccccc2)n1	8.2µM	n	12µM	11µM	1.8µM	3.2µM
CCCC1=Nc2cc(C(=O)N3CCN(c4ccccn4)CC3)ccc2Sc2ccc(C)cc21	n[9.26 µM]	x	n	x	n	n
CCCC(=O)NC(=S)Nc1cccc(NC(=O)c2ccc(Cl)cc2Cl)c1	n	x	13µM	x	n	n
CCOC(=O)c1c(C)oc2ncnc(N3CCN(c4ccccc4OC)CC3)c12	x	x	n	x	x	x
CCOC(=O)c1ccc(N2C(=O)c3[nH]nc(-c4ccc(C)cc4)c3C2c2ccc(O)c(OCC)c2)cc1 (stereo not given)	x	x	n	n	x	x
O=C(COC(=O)c1cccc(-n2cnnn2)c1)c1ccc(F)cc1	u	x	17µM	x	2.8µM	3.2µM
O=C(c1cccc(F)c1)N1CCC2(CC1)CN(c1ncccn1)C2	x	n	x	n	x	x
COc1ccc(CC(=O)Nc2cccc(C(=O)O)c2C)cc1	n	n	u	15.8µM	n	n
Cn1cc(C(=O)NCc2ccc(Cl)cc2)c(=O)c2cc(S(=O)(=O)N3CCCCCC3)ccc21	x	x	n	n	x	x
CCCCNC(=O)c1ccccc1NC(=O)c1ccc2c(c1)OCO2	n	n	19µM	n	n	n
O=C(Nc1cccnc1)c1cc(-c2ccc(F)cc2)on1	n	n	2.4µM	n	n	n
COc1ncnc2c1oc1ccccc12	u	n	12µM	x	n	n
SMILES	ELG1 genotoxic	KinaseGlo FLuc	FLuc modulator	SMN2 splice enh	Rab9 prom act	NPC1 promoter act
Cc1ccc(C)c(NC(=O)C(Sc2cccc[n+]2[O-])c2ccccc2)c1 (stereo not given)	n	n	n	n	n	n
COc1ccc(Br)c(-c2nnc(CS(=O)(=O)c3ccccc3)o2)c1	u	x	19µM	x	2.8µM	u
CCOc1cccc2sc(N(Cc3cccnc3)C(=O)c3ccc(C#N)cc3)nc12	x	x	n	x	x	x
COc1ccc(C(=O)Nc2cccc(NC(=O)c3cccs3)c2)cc1OC	n	x	10.7µM	x	n	n
O=C(Nc1ccn(Cc2ccccc2F)n1)c1ccc(COc2ccccc2Cl)cc1	n	n	n	n	n	n
COc1ccc(-n2cnc3cc(NCc4ccccn4)ccc32)cc1	n	n	17µM	n	n	n
CN1c2ccccc2N(C)C1c1ccc2c(c1)OCO2	n	n	n	n	n	n
Cc1cc(=O)[nH]c2c(C)cc(S(=O)(=O)NCc3ccccc3)cc12	n	x	n	x	n	n
COc1ccc2c(c1)CCc1c(C(=O)NCCN3CCOCC3)noc1-2	n	n	n	n	n	n
